The whole screen tested about 39,000 compounds, of which about 3,300 (8.5%) were called active. The list comes from a sample in which actives are over-represented; it also holds similar structures and randomly drawn compounds.

In the assay the test system is HepG2. Nature of the assay: cytotoxicity call (relative viability < 0.9). As to conditions: 10 µM.
For the molecule `CCC=CCC1=C(C)CCC1=O`, the cytotoxicity call was “inactive”. For the molecule `C[C@H]1CN([C@@H](C)CO)C(=O)c2cc(NC(=O)C3CC3)ccc2O[C@H]1CN(C)Cc1ccc(-c2ccccc2)cc1`, the cytotoxicity call is “inactive”. In the case of `C[C@@H]1CN([C@H](C)CO)C(=O)c2cc(NC(=O)Nc3ccc(C(F)(F)F)cc3)ccc2O[C@@H](C)CCCCO[C@H]1CN(C)Cc1ccccc1` it was “active”. In the case of `CCCNC(=O)N(C)C[C@@H]1Oc2cc(-c3ccc(C)cc3)ccc2S(=O)(=O)N([C@H](C)CO)C[C@@H]1C` it was “inactive”; in that of `C[C@H](CO)N1C[C@H](C)[C@@H](CN(C)CC2CCCCC2)Oc2ccc(NC(=O)CCCCCC(=O)Nc3ccccc3N)cc2C1=O`, “active”. Take `COC(=O)[C@@H](N)Cc1ccc(O)c(O)c1`: the cytotoxicity call is “inactive”. Consider `CO[C@H]1CN(C)C(=O)c2cc(NC(=O)CC(F)(F)F)ccc2OC[C@@H](C)N(S(=O)(=O)c2cn(C)cn2)C[C@H]1C`, for which the cytotoxicity call was “inactive”. `C[C@@H]1CN([C@H](C)CO)C(=O)c2cccc(NC(=O)Nc3ccc(F)cc3)c2O[C@@H]1CN(C)Cc1ccc(Cl)c(Cl)c1`: the cytotoxicity call was “inactive”.

In the case of `CCS(=O)(=O)N1CC[C@]2(CC1)CN([C@H](CO)c1[nH]c3cc(ccc3c12)OC)S(=O)(=O)c1cn(cn1)C`, the cytotoxicity call was “inactive”. Regarding `C[C@H](CO)N1C[C@H](C)[C@H](CN(C)C(=O)Nc2ccc(C(F)(F)F)cc2)OCCCC[C@H](C)Oc2ccc(NS(=O)(=O)c3cccs3)cc2C1=O`, the cytotoxicity call is “active”.

Turning to `Cc1ccc(S(=O)(=O)Nc2ccc3c(c2)C(=O)N([C@@H](C)CO)C[C@@H](C)[C@H](CN(C)Cc2ccc(Cl)c(Cl)c2)OCCCC[C@@H](C)O3)cc1`, the cytotoxicity call was “inactive”. For `Oc1c(Br)cc(Br)c2cccnc12`, the cytotoxicity call is “active”. The entry for `COc1ccc(CN(C)C[C@@H]2OCCCC[C@H](C)Oc3ccc(NC(=O)Nc4ccc(F)cc4)cc3C(=O)N([C@@H](C)CO)C[C@@H]2C)cc1` is “active”; for `C[C@@H]1CN([C@H](C)CO)C(=O)c2cc(NC(=O)Cn3cnnn3)ccc2O[C@H]1CN(C)C(=O)NC1CCCCC1` it is “inactive”.

Regarding `C[C@H]1CN([C@@H](C)CO)C(=O)c2cccc(NC(=O)Nc3cccc4ccccc34)c2O[C@H]1CN(C)C(=O)NC1CCCCC1`, the cytotoxicity call is “inactive”.

`C[C@@H]1CCCCO[C@H](CN(C)C(=O)Nc2ccccc2)[C@H](C)CN([C@H](C)CO)C(=O)c2cc(NC(=O)CCC(F)(F)F)ccc2O1`: the cytotoxicity call was “inactive”.

`C[C@@H]1CCCCO[C@@H](CN(C)CC2CCCCC2)[C@@H](C)CN([C@@H](C)CO)C(=O)c2cc(NC(=O)Nc3ccc4c(c3)OCO4)ccc2O1`: the cytotoxicity call is “active”. Regarding `C[C@@H]1CN([C@H](C)CO)C(=O)c2c(c3ccccc3n2C)-c2ccccc2CO[C@@H]1CN(C)Cc1ccc(O)cc1`, the cytotoxicity call was “inactive”. On to `COc1ccc(C#Cc2ccc3c(c2)[C@]2(C(=O)N3)[C@H](C(=O)N3CCN(c4ncccn4)CC3)[C@H]3C(=O)O[C@H](c4ccccc4)[C@H](c4ccccc4)N3[C@@H]2c2ccc(OCCO)cc2)cc1`, for which the cytotoxicity call was “inactive”.

With `COc1ccc(CN(C)C[C@@H]2OCCCC[C@@H](C)Oc3ccc(NC(=O)c4ccncc4)cc3C(=O)N([C@@H](C)CO)C[C@H]2C)cc1`, the cytotoxicity call was “inactive”. As for `C[C@H]1CN([C@@H](C)CO)C(=O)c2cc(NC(=O)Nc3cccc4ccccc34)ccc2O[C@H]1CN(C)CC1CCCCC1`, the cytotoxicity call is “active”. On to `C[C@H]1CN([C@@H](C)CO)C(=O)Cc2cc(NS(=O)(=O)c3ccccc3)ccc2O[C@H]1CN(C)S(C)(=O)=O`, for which the cytotoxicity call was “inactive”. For the molecule `COc1ccc(S(=O)(=O)Nc2cccc3c2O[C@H](CN(C)CC2CC2)[C@@H](C)CN([C@H](C)CO)C3=O)cc1`, the cytotoxicity call was “inactive”. As to `C=C[C@H]1[C@H](O[C@H]2O[C@@H](CO)[C@@H](O)[C@@H](O)[C@@H]2O)OC=C(C(=O)OC)[C@H]1CCOC(=O)c1cc(O)c(O)c(O)c1`, the cytotoxicity call is “inactive”. As to `Cc1noc(C)c1NC(=O)Nc1cccc2c1O[C@@H](CN(C)Cc1ccc(-c3ccccc3)cc1)[C@@H](C)CN([C@@H](C)CO)C2=O`, the cytotoxicity call was “inactive”. As to `Cc1ccc(S(=O)(=O)Nc2ccc3c(c2)C(=O)N([C@H](C)CO)C[C@H](C)[C@H](CN(C)CC2CCCCC2)OCCCC[C@H](C)O3)cc1`, the cytotoxicity call is “active”.

Turning to `C[C@@H]1CCCCO[C@H](CN(C)Cc2ccc(C(=O)O)cc2)[C@H](C)CN([C@@H](C)CO)C(=O)c2cc(NC(=O)Nc3ccccc3)ccc2O1`, the cytotoxicity call was “inactive”. Turning to `O=C(C[C@H]1CC[C@H]2[C@@H](COC[C@@H](O)CN2S(=O)(=O)c2ccc(Cl)cc2)O1)NCc1ccncn1`, the cytotoxicity call is “inactive”. As to `C[C@@H]1CCCCO[C@H](CN(C)Cc2ccncc2)[C@@H](C)CN([C@@H](C)CO)C(=O)c2cc(NC(=O)CCC(F)(F)F)ccc2O1`, the cytotoxicity call was “inactive”. On to `C[C@@H]1CCCCO[C@@H](CN(C)Cc2ccncc2)[C@@H](C)CN([C@@H](C)CO)C(=O)c2cc(NC(=O)Nc3ccc(F)cc3)ccc2O1`, for which the cytotoxicity call is “inactive”. Consider `Cc1ccc(S(=O)(=O)N2C[C@H](O)COC[C@H]3O[C@H](CC(=O)NCCCN(C)C)CC[C@@H]32)cc1`, for which the cytotoxicity call is “inactive”. For `COc1ccc(S(=O)(=O)N(C)C[C@@H]2Oc3c(NC(=O)c4ccncc4)cccc3C(=O)N([C@@H](C)CO)C[C@H]2C)cc1`, the cytotoxicity call is “inactive”. For the molecule `Cc1cccc(S(=O)(=O)N2C[C@H](O)COC[C@@H]3O[C@@H](CC(=O)NCc4ccncn4)CC[C@H]32)c1`, the cytotoxicity call was “inactive”. In the case of `COc1ccc([Si](C)(C)[C@@H]2[C@@H](CCO)O[C@]3(C(=O)N(Cc4ccccc4)c4ccc(N(C=O)c5ccccc5)cc43)[C@H]2C)cc1`, the cytotoxicity call was “active”. On to `O=C(C[C@H]1CC[C@@H]2[C@H](COC[C@@H](O)CN2S(=O)(=O)c2ccccc2)O1)NCCN1CCCCC1`, for which the cytotoxicity call is “inactive”. In the case of `C=CCC[C@@H](Cc1ccc(F)cc1)C(=O)OC[C@@H](Cc1c[nH]c2ccccc12)NC(=O)[C@H](CC=C)CC(=O)N[C@@H](CO)Cc1ccccc1` it was “inactive”; in that of `C[C@H]1CN([C@@H](C)CO)C(=O)CCCn2cc(nn2)CO[C@H]1CN(C)Cc1ccc(C(=O)Nc2ccccc2N)cc1`, “inactive”; in that of `NCc1cnc2ccccc2c1`, “inactive”.

Regarding `CO[C@@H]1CN(C)C(=O)c2cc(NC(=O)Nc3ccccc3F)ccc2OC[C@H](C)N(CCC(F)(F)F)C[C@@H]1C`, the cytotoxicity call was “inactive”. On to `C[C@H](CO)N1C[C@H](C)[C@H](CN(C)C(=O)Nc2ccc(C(F)(F)F)cc2)OCCCC[C@H](C)Oc2ccc(N(C)C)cc2C1=O`, for which the cytotoxicity call is “inactive”. `C[C@@H]1CN([C@@H](C)CO)C(=O)c2cccc(NS(=O)(=O)c3cn(C)cn3)c2O[C@H]1CN(C)Cc1ccncc1`: the cytotoxicity call was “inactive”. For the molecule `O/N=C/c1c(Cl)cccc1Cl`, the cytotoxicity call was “inactive”.

On to `COc1ccc(S(=O)(=O)N(C)C[C@@H]2Oc3ccc(NC(=O)Cc4ccccc4)cc3CC(=O)N([C@H](C)CO)C[C@@H]2C)cc1`, for which the cytotoxicity call is “active”.

As to `C[C@@H]1CCCCO[C@@H](CN(C)Cc2ccc(C(F)(F)F)cc2)[C@@H](C)CN([C@@H](C)CO)C(=O)c2cc(NC(=O)Cc3ccccc3)ccc2O1`, the cytotoxicity call is “active”. In the case of `C[C@@H]1CN([C@H](C)CO)C(=O)c2cc(NS(=O)(=O)c3ccc(F)cc3)ccc2O[C@@H]1CN(C)Cc1ccc(Oc2ccccc2)cc1` it was “active”; in that of `O=C(O)CN1CCCCCC1=O`, “inactive”; in that of `C[C@@H]1CN([C@H](C)CO)S(=O)(=O)c2ccc(/C=C/c3ccccc3)cc2O[C@@H]1CN(C)C(=O)CN1CCOCC1`, “inactive”. `C[C@H]1CCCCO[C@@H](CN(C)C(=O)NC2CCCCC2)[C@@H](C)CN([C@@H](C)CO)C(=O)c2cc(NC(=O)Nc3ccc(C(F)(F)F)cc3)ccc2O1`: the cytotoxicity call is “active”. In the case of `CN(C)CCOc1ccc(CN)cc1`, the cytotoxicity call was “inactive”. The entry for `COc1ccc([Si](C)(C)[C@H]2[C@H](CCn3cc([C@H](O)c4ccccc4)nn3)O[C@@]3(C(=O)N(c4ccccc4)c4ccccc43)[C@@H]2C)cc1` is “inactive”; for `C[C@@H]1CCCCO[C@@H](CN(C)C(=O)CCC(F)(F)F)[C@H](C)CN([C@@H](C)CO)C(=O)c2cc(NC(=O)Nc3ccccc3)ccc2O1` it is “inactive”. Turning to `C[C@H](CO)N1C[C@H](C)[C@H](CN(C)C(=O)Nc2ccccc2)Oc2ccc(NC(=O)CCCN(C)C)cc2C1=O`, the cytotoxicity call is “inactive”. `C[C@@H]1O[C@@H](O[C@@H]2CC[C@@]3(C)[C@@H](CC[C@]4(C)[C@@H]3CC=C3[C@@H]5CC(C)(C)CC[C@]5(C(=O)O[C@@H]5O[C@H](CO[C@@H]6O[C@H](CO)[C@@H](O)[C@H](O)[C@H]6O)[C@@H](O)[C@H](O)[C@H]5O)CC[C@]34C)[C@]2(C)CO)[C@H](O)[C@H](O[C@@H]2OC[C@@H](O)[C@H](O)[C@H]2O)[C@H]1O`: the cytotoxicity call was “inactive”.

Consider `COc1ccc(S(=O)(=O)N(C)C[C@@H]2Oc3ccc(NS(=O)(=O)c4ccc(C)cc4)cc3C(=O)N([C@H](C)CO)C[C@H]2C)cc1`, for which the cytotoxicity call was “inactive”.

With `CCCCC[C@@H](C[C@@H](CC(=O)O)O[C@H]1O[C@@H](CO)[C@@H](O[C@H]2O[C@@H](CO)[C@@H](O)[C@@H](O)[C@@H]2O)[C@@H](O)[C@@H]1O)OC(=O)C[C@H](O)C[C@H](CCCCC)O[C@H]1O[C@@H](CO)[C@@H](O)[C@@H](O)[C@@H]1O`, the cytotoxicity call is “inactive”.

For the molecule `COc1ccc(S(=O)(=O)N(C)C[C@H]2Oc3cc(C#CC4CC4)ccc3S(=O)(=O)N([C@H](C)CO)C[C@@H]2C)cc1`, the cytotoxicity call is “inactive”.

With `C[C@@H]1CCCCO[C@H](CN(C)Cc2ccc3c(c2)OCO3)[C@@H](C)CN([C@H](C)CO)C(=O)c2cc(NC(=O)Cc3ccccc3)ccc2O1`, the cytotoxicity call was “inactive”. Consider `C[C@H]1CN([C@@H](C)CO)C(=O)Cc2cc(NS(=O)(=O)c3cccs3)ccc2O[C@H]1CN(C)Cc1ccc(Cl)c(Cl)c1`, for which the cytotoxicity call was “active”.

Take `C[C@@H]1CCCCO[C@@H](CN(C)Cc2ccc(Cl)c(Cl)c2)[C@H](C)CN([C@@H](C)CO)C(=O)c2cc(NC(=O)Nc3ccccc3)ccc2O1`: the cytotoxicity call was “inactive”.

Turning to `C[C@@H]1CN([C@@H](C)CO)C(=O)c2cc(NC(=O)Nc3ccc4c(c3)OCO4)ccc2O[C@@H]1CN(C)Cc1ccc(Cl)c(Cl)c1`, the cytotoxicity call was “active”.

For the molecule `COc1cnc(NS(=O)(=O)c2ccc(N)cc2)nc1`, the cytotoxicity call is “inactive”. As for `Cc1noc(C)c1NC(=O)N(C)C[C@H]1OCCCC[C@H](C)Oc2ccc(NS(=O)(=O)c3ccccc3)cc2C(=O)N([C@@H](C)CO)C[C@@H]1C`, the cytotoxicity call is “inactive”. `CNC(=O)[C@H]1O[C@@H](n2cnc3c(NCc4cccc(I)c4)ncnc32)[C@H](O)[C@@H]1O`: the cytotoxicity call is “inactive”. `COCC#Cc1cnc2c(c1)C(=O)N([C@H](C)CO)C[C@@H](C)[C@@H](CN(C)S(=O)(=O)c1cn(C)cn1)O2`: the cytotoxicity call was “inactive”.

Regarding `C[C@@H]1CN([C@@H](C)CO)C(=O)c2cc(NC(=O)Nc3ccccc3)ccc2O[C@@H]1CN(C)Cc1ccc(Cl)c(Cl)c1`, the cytotoxicity call was “active”. For `Cn1ccc2ccc(CN)cc21`, the cytotoxicity call was “inactive”.

These data come from the antibiotic and cytotoxicity screens of Wong et al. (2023).
